# M1 ag: activates human CHRM1 receptor; P11229; CHO-K1 hM1, Fluo-8 calcium fluorescence, agonist mode; 0% DMSO, 100% acetylcholine EC100; activation, % at 3 µM; 360,000 compounds, 0.33% hits; AID 588814;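 active = activation above the run's mean compound activation plus 3 SD, cut at about 16% in these data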;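 note: peak over basal fluorescence ratio within a 140 s kinetic read after compound addition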
# Target sequence (P11229 whole entry, looked up): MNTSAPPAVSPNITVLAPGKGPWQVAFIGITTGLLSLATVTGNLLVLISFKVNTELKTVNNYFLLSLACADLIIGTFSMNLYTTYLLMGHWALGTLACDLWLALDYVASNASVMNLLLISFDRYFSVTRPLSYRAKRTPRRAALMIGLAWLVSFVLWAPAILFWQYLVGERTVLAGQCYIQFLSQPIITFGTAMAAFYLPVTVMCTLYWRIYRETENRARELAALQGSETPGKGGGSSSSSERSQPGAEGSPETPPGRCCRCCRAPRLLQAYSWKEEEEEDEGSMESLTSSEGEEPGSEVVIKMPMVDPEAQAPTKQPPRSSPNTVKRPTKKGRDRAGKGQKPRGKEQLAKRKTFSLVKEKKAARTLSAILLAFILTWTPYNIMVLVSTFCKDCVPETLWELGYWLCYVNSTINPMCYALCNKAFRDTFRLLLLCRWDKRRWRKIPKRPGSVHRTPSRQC
# CHRM1 PAM: positive allosteric modulators of human M1 muscarinic receptor | CHO-K1 hM1, Fluo-8 calcium fluorescence, ACh EC20; 0% = ACh EC20, 100% = maximal ACh | activation, % at 3 µM | 360,000 compounds, 0.088% hits; in the data active = activation above about 19%, passing the limit was not always enough
# CHO-K1 Ca PAM: counter-screen for M1 PAMs: effect in parental CHO-K1 cells; ATP EC20, Fluo-8 calcium fluorescence; 0% at ATP EC20, 100% at ATP max; activation, % at 3 µM; 360,000 compounds, 0.02% hits;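 active = activation above the run cutoff, the mean activation of all test compounds plus 3 SD, cut at about 40% in these data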;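 note: peak over basal fluorescence ratio in a 140 s read after ATP addition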
# CHO-K1 Ca ag: counter-screen for M1 agonists: effect in parental CHO-K1 cells | Fluo-8 calcium fluorescence; scaled to maximal ATP response, vehicle zero | activation, % at 3 µM | 360,000 compounds, 0.48% hits; in the data active = activation above about 15%;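 note: untransfected CHO-K1 host cells lacking M1 receptor as counterscreen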
# CHO-K1 Ca antag: counter-screen for M1 antagonists: effect in parental CHO-K1 cells; ATP-induced calcium, Fluo-8 fluorescence; inhibition, % at 3 µM; 360,000 compounds, 0.6% hits;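 active = inhibition above a per-plate cutoff, the plate's mean sample inhibition plus 3 SD, cut at about 24% in these data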;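 note: 0% = DMSO plus EC80 ATP and 100% = DMSO alone without ATP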
# CHRM1 antagonist: antagonists of human M1 muscarinic receptor; P11229; CHO-K1 hM1, Fluo-8 calcium fluorescence, ACh EC80 antagonist; inhibition, % at 3 µM; 360,000 compounds, 1.3% hits;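 active = percent inhibition above its own plate's cutoff, namely the mean of that plate's compound wells plus 3 SD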;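 note: peak over basal fluorescence ratio during 140 s after agonist addition; 0% = ACh EC80 plus DMSO and 100% = DMSO alone without agonist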
# An asterisk follows results filed as active; . = no result given. Compounds with a hit are over-represented: about 2.3% of the library has one in this group of screens.
SMILES,M1 ag,CHRM1 PAM,CHO-K1 Ca PAM,CHO-K1 Ca ag,CHO-K1 Ca antag,CHRM1 antagonist
COC(=O)C(O)(c1ccc(NC(=S)NC(=O)c2ccc(Cl)cc2Cl)cc1)C(F)(F)F (stereo not drawn),21*,-10,-7,5,7,22
COc1cc(CNCCc2c[nH]c3ccccc23)cc(OC)c1,-4,-3,-1,2,25*,6
O=C(c1ccc(C(F)(F)F)cc1)C1CCCN(C2CCSCC2)C1 (stereo not drawn),-14,-32,15,0,-12,57*
O=C(Nc1ccccc1F)OC1CN2CCC1CC2 (stereo not drawn),-7,-16,16,0,-3,24
Oc1c(Cl)cccc1Cc1cc(Cl)cc(Cl)c1O,3,-22,-22,8,15,41*
CNC(=O)O/N=C/c1nn(C(=O)C(C)(C)C)cc1Br,-1,-7,9,5,-4,16
COc1ccc2c(c1)C1(C)CCN(C)CC(C1)C2O (stereo not drawn),-1,10,9,0,-2,-10
CN1CCN(C(=O)COc2ccc(Oc3ccccc3)cc2)CC1,-15,8,10,2,-18,-2
COc1ccccc1N1CCN(Cc2ccc(Br)s2)CC1,-7,3,-5,0,11,-6
C[C@H]1OC[C@@H](C[N+](C)(C)C)O1,121*,-10,11,2,-1,83*
Fc1cccc(CNCCc2c[nH]c3ccccc23)c1,-4,3,-2,0,3,-2
O=C(Nc1cccc(Cl)c1)OCC#CCN1CCCC1,45*,-23,0,2,-15,62*
COC(=O)C1=C(c2ccccc2)C[C@@H]2CC[C@H]1N2C(=O)NCc1ccc(F)cc1,-13,-37,5,-1,-7,67*
Cn1c(O)c(/C=C/C=Nc2ccccc2)c(=O)n(C)c1=S,58*,-17,7,28*,14,34*
CCC(CO)(C(=O)OC1C[N+]2(C)CCC1CC2)c1ccccc1 (stereo not drawn),-14,-33,3,0,4,99*
COc1ccc(-n2nnnc2C(c2ccnc3ccccc23)N2CCC(n3c(=O)[nH]c4ccccc43)CC2)cc1 (stereo not drawn),-6,-6,20,2,-4,-10
C/C(=N\NP(=S)(c1ccccc1)c1ccccc1)c1ccc(O)cc1O,3,16,9,0,-10,0
CCOC(=O)C1(CCOc2ccccc2)CCN(C2Cc3ccccc3C2)CC1,-5,-22,11,3,-9,46*
CC(C)c1ccc(N2C(=O)NC(=O)/C(=C\c3cnc(-c4ccccc4)nc3)C2=O)cc1,-3,26*,0,0,1,4
CCOP(=O)(OCC)c1cc(C)c(O)c(C(C)(C)C)c1,-4,7,16,1,-19,-13
O=C1NC(=O)C(C2CCCCCC2)C(=O)N1,3,26*,-16,0,-12,-30
O=C(NCC1=C(c2cccc3ccccc23)C[C@@H]2CC[C@H]1N2Cc1ccco1)c1ccc([N+](=O)[O-])cc1,-10,-4,9,1,3,-2
c1ccc(-c2ccc(CN3Cc4ccccc4-n4nncc4C3)cc2)cc1,-2,-19,4,8,2,36*
C1CCC2CCCCC2C1 (stereo not drawn),-1,3,-8,0,-6,-6
COc1ccc(CN2CC=C(c3ccc(F)cc3)CC2)cc1Br,-7,-26,23,1,-14,46*
SMILES,M1 ag,CHRM1 PAM,CHO-K1 Ca PAM,CHO-K1 Ca ag,CHO-K1 Ca antag,CHRM1 antagonist
Cc1nc2ccccc2c(=O)n1/N=C/c1cc(Br)cc(Br)c1O,1,2,15,2,-10,-7
O=C(NC1CCCCC1)N1Cc2cc(-c3ccccc3)ccc2-n2nncc2C1,-10,-2,15,2,1,5
COC(=O)C1=C(c2cccc(OCc3ccccc3)c2)C[C@@H]2CC[C@H]1N2C(=O)NCc1ccc(F)cc1,-13,-34,-2,0,-6,38*
CC1(C(O)(C#CCN2CCCCC2)c2ccccc2)CCCC1 (stereo not drawn),-8,-21,10,1,-8,100*
COC(=O)C1=C(c2ccc(Cl)c(C(F)(F)F)c2)C[C@@H]2CC[C@H]1N2C(=O)NCCCOC(C)C,-13,3,20,-1,-14,-6
CCN1CCc2ccccc2C1,-4,3,11,1,-4,-4
Cc1ccc(Oc2cc(NN3CCCCC3)c([N+](=O)[O-])cc2[N+](=O)[O-])c([N+](=O)[O-])c1,3,17,15,-1,-15,-12
CC1CCSP(=O)(Oc2ccccc2)O1 (stereo not drawn),-3,2,-6,1,1,-3
CCOC(=O)[C@]12Cc3cc(Cl)ccc3[C@H]1N(C1CCCCC1)C(=O)c1cc(OC)ccc12,.,.,2,4,33*,.
Fc1ccc(C(OCCN2CCCC2)c2ccc(Br)cc2)cc1 (stereo not drawn),-8,-23,8,2,-4,81*
CCOC(=O)C1(CCc2ccccc2)CCN(C2CCSCC2)CC1,-5,-22,-1,0,1,52*
CC(=O)Nc1cc([As](=O)(O)O)ccc1O,20*,-6,6,0,-11,-18
CC(=O)N1Cc2cnnn2-c2ccccc2C1C#N (stereo not drawn),-6,-6,-13,0,-1,8
CCCNC(=O)N1[C@H]2CC[C@@H]1C(C(=O)OC)=C(c1ccc(OC(F)(F)F)cc1)C2,-7,9,9,1,-1,-4
CN1OCC2Cn3c(nc4ccccc43)C21 (stereo not drawn),5,27*,-2,0,-8,-13
CC1CCN(C(=O)C(C)Cl)CC1 (stereo not drawn),-5,0,11,16*,9,0
CC1CCCN(C(=O)CCl)C1 (stereo not drawn),-4,9,33,1,-11,-5

# Screening results as filed in PubChem BioAssay.
